Results from PubChem BioAssay (NCATS).
Results filed as inconclusive are left out. Entries that show only a call come without a potency. Calls of active or inactive are those of the source. Calls come from the whole dose curve; as a rule, active = well fitted inhibition curve with a large enough effect; inconclusive = small, poorly fitted or top-dose-only effect; inactive = flat fitted curve, though single readings scatter. *1 amine or outer side, *2 acyl side, *3 side chain or, on linkers, in order; H or OH if unused. Where a SMILES comes first, the peptide text is derived from it. Bridges are numbered along the chain shown (N, C = ends). [ ]: non-standard residue; d: D form. The star is where a group is joined. ξ: configuration not given here. X10 = NC1=NCCC(C(N[*:1])C(=O)[*:2])N1; ΔAla(3-NHCONH2) = NC(=O)NC=C(N)C(=O)O; ξβ3hOrn = NCCCC(N)CC(=O)*; Dap = NC[CH](N)C(=O)O

Test system: MCC-13
Assay: qHTS assay to identify novel small-molecules to repurpose for Merkel cell carcinoma treatment (AID 1296009); note: nearly all actives have a fitted effect of over 60% in size
Conditions: MCC and control cell lines, CellTiter-Glo viability, 72 h; series mostly up to 46 µM
Method in brief: (§1)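 Dose-response viability screen; 72 hr exposure at 37 degree celsius; CellTiter-Glo added, 10 min room temperature, luminescence read; RLUs scaled between no-cell and DMSO wells.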

| SMILES | Potency | activity change, negative = cytotoxicity |
| --- | --- | --- |
| CC(C)C[C@@H]1[C@H](c2ccccc2)OC(=O)N1CCCN1CCCCCC1 | inactive |  |
| CCOC(=O)CN1CCCC1=O | inactive |  |
| CCOC(=O)C(=O)c1csc(NC=O)n1 | inactive |  |
| N[C@@H](Cc1cc(I)c(O)c(I)c1)C(=O)O | inactive |  |
| CCOC(=O)Oc1ccc(CCNC(=O)[C@H](CCSC)NC(C)=O)cc1OC(=O)OCC | inactive |  |
| C#CC(C)(CC)OC(=O)c1ccccc1C(=O)O (stereo not drawn) | inactive |  |
| CCCOc1ccc2c(c1)CC[C@@H]1[C@@H]2CC[C@]2(C)C(OC)CC[C@@H]12 (stereo partly drawn) | inactive |  |
| CC(C)(C)C1CCC(CC2=C(O)c3ccccc3C(=O)C2=O)CC1 (stereo not drawn) | inactive |  |
| CN1Cc2cc(C(=O)N3CCC(C4CCNCC4)CC3)ccc2NC(CC(=O)O)C1=O (stereo not drawn) | inactive |  |
| O=C(O)C1CCC1 | inactive |  |
| NCCCC(N)CC(=O)NCC1NC(=O)C(CO)NC(=O)C(N)CNC(=O)C(C2CCN=C(N)N2)NC(=O)C(=CNC(N)=O)NC1=O (stereo not drawn) (H-[Dap]S[Dap](ξβ3hOrn)[ΔAla(3-NHCONH2)][X10]; lactam 1-C; configuration not given here) |  | 7.39% [at 0.597 µM] (inactive) |
| Nc1ccc(C(=O)OCC(O)CO)cc1 (stereo not drawn) | inactive |  |
| Cc1ccccc1C(=O)N1CC/C(=N\OS(=O)(=O)O)c2ccc(Cl)cc21 | inactive |  |
| Cn1cc(S(C)=O)c(=O)c2ccc(F)cc21 (stereo not drawn) | inactive |  |
| O=C(CS(=O)Cc1ccco1)NC/C=C\COc1cc(CN2CCCCC2)ccn1 (stereo not drawn) | inactive |  |
| Cn1c(=O)c2c(ncn2CC(=O)O)n(C)c1=O | inactive |  |
| Oc1cccc2[nH]ccc12 | inactive |  |
| CC(C)C(=O)Nc1cccc(C2CN3CCSC3=N2)c1 (stereo not drawn) | inactive |  |
| CCOC(=O)C(=O)CCCCCCl | inactive |  |
| CNC[C@H](O)[C@@H](O)[C@H](O)[C@H](O)CO | inactive |  |

| SMILES | Potency | activity change, negative = cytotoxicity |
| --- | --- | --- |
| CC(C)CCCC(C)NCCC(C)C (stereo not drawn) | inactive |  |
| CCc1cccc2c(CCO)c[nH]c12 | inactive |  |
| Clc1ccc2c(c1)Nc1ccccc1S2 | inactive |  |
| CN1C(=O)c2ccccc2C1=O | inactive |  |
| CC(=O)N(CC(=O)N(C)C)c1ccccc1 | inactive |  |
| CC(=O)OC[C@H]1O[C@@H](OC(C)=O)[C@H](OC(C)=O)[C@@H]1OC(C)=O | inactive |  |
| C/C(=C1\CCOC(=O)S1)N(C=O)Cc1cnc(C)nc1N | inactive |  |
| Cc1cc(=O)oc2cc(O[C@@H]3SC[C@@H](O)[C@H](O)[C@H]3O)ccc12 | inactive |  |
| Fc1ccc(C(c2ccc(F)cc2)N2CCNCC2)cc1 | inactive |  |
| NC(=O)NS(=O)(=O)c1ccc(Cl)cc1 | inactive |  |
| NC(=O)COCCN1CCN(C(c2ccccc2)c2ccc(Cl)cc2)CC1 (stereo not drawn) | inactive |  |
| CC1(C)O[C@@H]2C[C@H]3[C@@H]4CCC5=CC(=O)C=C[C@]5(C)[C@@]4(F)[C@@H](O)C[C@]3(C)[C@]2(C(=O)CO)O1 | inactive |  |
| COC(=O)c1ccc(NC(C)=O)cc1OC | inactive |  |
| O=C(O)CCCC[C@@H]1SC[C@@H]2NC(=O)N[C@@H]21 | inactive |  |
| O=C(O)CCC(=O)OC[C@@H](NC(=O)C(Cl)Cl)[C@H](O)c1ccc([N+](=O)[O-])cc1 | inactive |  |
| C[C@H]1C[C@H](O)c2ccsc2S1(=O)=O | inactive |  |
| [O-][n+]1cccc(/C(Cl)=N/OC[C@@H](O)CN2CCCCC2)c1 | inactive |  |
| CCOC(=O)c1ccc(OCCN2C[C@H](O)[C@@H](O)[C@H](O)[C@H]2CO)cc1 | inactive |  |
| CCCCOC(=O)CCCCCCCCC(=O)OCCCC | inactive |  |

Test system: MCC-26
Assay: as above
Conditions: MCC and control cell lines, CellTiter-Glo viability, 72 h; series mostly up to 46 µM
Method in brief: as §1

| SMILES | Potency | activity change, negative = cytotoxicity |
| --- | --- | --- |
| CC(C)C[C@@H]1[C@H](c2ccccc2)OC(=O)N1CCCN1CCCCCC1 | inactive |  |
| CCOC(=O)CN1CCCC1=O | inactive |  |
| CCOC(=O)C(=O)c1csc(NC=O)n1 | inactive |  |
| N[C@@H](Cc1cc(I)c(O)c(I)c1)C(=O)O | inactive |  |
| CCOC(=O)Oc1ccc(CCNC(=O)[C@H](CCSC)NC(C)=O)cc1OC(=O)OCC | inactive |  |
| C#CC(C)(CC)OC(=O)c1ccccc1C(=O)O (stereo not drawn) | inactive |  |
| CCCOc1ccc2c(c1)CC[C@@H]1[C@@H]2CC[C@]2(C)C(OC)CC[C@@H]12 (stereo partly drawn) | inactive |  |
| CC(C)(C)C1CCC(CC2=C(O)c3ccccc3C(=O)C2=O)CC1 (stereo not drawn) | inactive |  |
| CN1Cc2cc(C(=O)N3CCC(C4CCNCC4)CC3)ccc2NC(CC(=O)O)C1=O (stereo not drawn) | inactive |  |
| O=C(O)C1CCC1 | inactive |  |
| NCCCC(N)CC(=O)NCC1NC(=O)C(CO)NC(=O)C(N)CNC(=O)C(C2CCN=C(N)N2)NC(=O)C(=CNC(N)=O)NC1=O (stereo not drawn) (H-[Dap]S[Dap](ξβ3hOrn)[ΔAla(3-NHCONH2)][X10]; lactam 1-C; configuration not given here) |  | 12.9% [at 0.597 µM] (inactive) |
| Nc1ccc(C(=O)OCC(O)CO)cc1 (stereo not drawn) | inactive |  |
| Cc1ccccc1C(=O)N1CC/C(=N\OS(=O)(=O)O)c2ccc(Cl)cc21 | inactive |  |
| Cn1cc(S(C)=O)c(=O)c2ccc(F)cc21 (stereo not drawn) | inactive |  |
| O=C(CS(=O)Cc1ccco1)NC/C=C\COc1cc(CN2CCCCC2)ccn1 (stereo not drawn) | inactive |  |
| Cn1c(=O)c2c(ncn2CC(=O)O)n(C)c1=O | inactive |  |
| Oc1cccc2[nH]ccc12 | inactive |  |
| CC(C)C(=O)Nc1cccc(C2CN3CCSC3=N2)c1 (stereo not drawn) | inactive |  |
| CCOC(=O)C(=O)CCCCCCl | inactive |  |
| CNC[C@H](O)[C@@H](O)[C@H](O)[C@H](O)CO | inactive |  |

| SMILES | Potency | activity change, negative = cytotoxicity |
| --- | --- | --- |
| CC(C)CCCC(C)NCCC(C)C (stereo not drawn) | inactive |  |
| CCc1cccc2c(CCO)c[nH]c12 | inactive |  |
| Clc1ccc2c(c1)Nc1ccccc1S2 | inactive |  |
| CN1C(=O)c2ccccc2C1=O | inactive |  |
| CC(=O)N(CC(=O)N(C)C)c1ccccc1 | inactive |  |
| CC(=O)OC[C@H]1O[C@@H](OC(C)=O)[C@H](OC(C)=O)[C@@H]1OC(C)=O | inactive |  |
| C/C(=C1\CCOC(=O)S1)N(C=O)Cc1cnc(C)nc1N | inactive |  |
| Cc1cc(=O)oc2cc(O[C@@H]3SC[C@@H](O)[C@H](O)[C@H]3O)ccc12 | inactive |  |
| Fc1ccc(C(c2ccc(F)cc2)N2CCNCC2)cc1 | inactive |  |
| NC(=O)NS(=O)(=O)c1ccc(Cl)cc1 | inactive |  |
| NC(=O)COCCN1CCN(C(c2ccccc2)c2ccc(Cl)cc2)CC1 (stereo not drawn) | inactive |  |
| CC1(C)O[C@@H]2C[C@H]3[C@@H]4CCC5=CC(=O)C=C[C@]5(C)[C@@]4(F)[C@@H](O)C[C@]3(C)[C@]2(C(=O)CO)O1 | inactive |  |
| COC(=O)c1ccc(NC(C)=O)cc1OC | inactive |  |
| O=C(O)CCCC[C@@H]1SC[C@@H]2NC(=O)N[C@@H]21 | inactive |  |
| O=C(O)CCC(=O)OC[C@@H](NC(=O)C(Cl)Cl)[C@H](O)c1ccc([N+](=O)[O-])cc1 | inactive |  |
| C[C@H]1C[C@H](O)c2ccsc2S1(=O)=O | inactive |  |
| [O-][n+]1cccc(/C(Cl)=N/OC[C@@H](O)CN2CCCCC2)c1 | inactive |  |
| CCOC(=O)c1ccc(OCCN2C[C@H](O)[C@@H](O)[C@H](O)[C@H]2CO)cc1 | inactive |  |
| CCCCOC(=O)CCCCCCCCC(=O)OCCCC | inactive |  |
